High-throughput results: PubChem BioAssay, National Center for Advancing Translational Sciences (NCATS)
This is a sample that favours compounds with a hit; in the whole collection about 17% have one here.
TDP1 cell CPT – qHTS for Inhibitors of human tyrosyl-DNA phosphodiesterase 1 (TDP1): qHTS in cells in presence of CPT; chicken DT40 Tdp1-/-;hTDP1 cells + 20 nM CPT, ATP luminescence, 48 h; Potency, µM (top dose mostly 46.2 µM), most hits filed as inhibitors; hit rate 12% among 420,000; note: nearly all actives have a fitted effect of over 55% in size
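Chicken DT40 Tdp1-/- cells complemented with human TDP1, 400 cells/well, exposed to compounds plus 20 nM camptothecin for at least 48 h at 37 C; viability read as ATP content by CellTiter-Glo luminescence.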
TDP1 cell noCPT – qHTS for Inhibitors of human tyrosyl-DNA phosphodiesterase 1 (TDP1): qHTS in cells in absence of CPT; Potency, µM (doses to about 46.2 µM), usual class: inhibitors; hit rate 15% among 420,000; DT40 Tdp1-/- hTDP1 cells, no CPT, ATP luminescence, 48 h; note: nearly all actives have a fitted effect of over 55% in size
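Stably hTDP1-transfected Tdp1-null chicken DT40 cells were treated with library compounds minus camptothecin and grown for at least 48 hr at 37 °C, after which cellular ATP was quantified by luminescence.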
ClpP mod – qHTS Assay for Activators of ClpP | purified B. subtilis ClpP, FRET peptide cleavage, 20 min | AID 651965, 2013 | hit rate 1.9% among 340,000 | ATP-dependent Clp protease proteolytic subunit (Bacillus subtilis (strain 168)), P80244 | Potency, µM (highest dose often 57.5 µM); active = well fitted falling curve with a large enough effect; inconclusive = small, poorly fitted or top-dose-only effect; inactive = no such curve, though single readings can be large or run the other way; note: the source files actives as falling curves though it sought activators and does not explain the sign; nearly all actives have a fitted effect of over 65% in size
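Buffer: 100 mM Tris/HCl pH8, 100 mM KCl, 0.05% low protease BSA, 2.5% glycerol, 0.01% Tween-20. ClpP 10 microg/mL final; 20 min RT; delta FRET normalized to ADEP and DMSO controls.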
TDP1 block – qHTS Assay for Inhibitors of Tyrosyl-DNA Phosphodiesterase (TDP1); Potency, µM (series often up to 130 µM), actives largely listed as inhibitors; hit rate 0.28% among 350,000; recombinant TDP1, AlphaScreen DNA substrate cleavage; Tyrosyl-DNA phosphodiesterase 1 (Homo sapiens), Q9NUW8; AID 485290, 2010; note: nearly all actives have a fitted effect of over 40% in size
Target sequence (Q9NUW8 whole entry, looked up): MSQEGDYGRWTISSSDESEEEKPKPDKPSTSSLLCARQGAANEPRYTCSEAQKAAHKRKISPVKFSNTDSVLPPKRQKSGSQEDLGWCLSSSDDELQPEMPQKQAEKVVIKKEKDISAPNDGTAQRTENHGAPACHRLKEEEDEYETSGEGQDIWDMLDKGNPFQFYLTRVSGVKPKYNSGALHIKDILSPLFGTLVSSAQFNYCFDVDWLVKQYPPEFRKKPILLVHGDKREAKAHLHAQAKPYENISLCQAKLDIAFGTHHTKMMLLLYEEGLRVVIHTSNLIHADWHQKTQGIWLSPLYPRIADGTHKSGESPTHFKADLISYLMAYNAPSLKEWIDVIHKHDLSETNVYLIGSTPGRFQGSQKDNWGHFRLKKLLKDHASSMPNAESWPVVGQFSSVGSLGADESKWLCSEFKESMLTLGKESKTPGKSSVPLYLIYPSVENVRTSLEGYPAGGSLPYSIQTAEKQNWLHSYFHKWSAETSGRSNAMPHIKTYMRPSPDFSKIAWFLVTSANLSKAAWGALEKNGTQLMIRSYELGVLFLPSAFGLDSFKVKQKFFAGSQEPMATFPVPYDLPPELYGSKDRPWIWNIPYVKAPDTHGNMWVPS
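E. coli-derived human Tdp1, 1 nM final. Cpd preinc 15 min RT; substrate 15 nM final, 5 min RT; AS bead mix 10 ug/ml final, 10 min RT. Signal loss = tyrosine-FITC cleavage. No-enzyme wells = max signal.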
Each line names hits and unclear results; the compound was inactive in the other large screens. Unless noted, calls come from the whole dose curve; as a rule, active = well fitted curve in the direction sought with a large enough effect; inconclusive = small, poorly fitted or top-dose-only effect, or another doubt; inactive = no such curve, though single readings can be large; an effect the other way counts as inactive or inconclusive.

CCC(C)Sc1ccc([C@@H]2[C@H]3C(=O)N(CC)C(=O)[C@H]3[C@]3(C(=O)OC)CCCN23)cc1OC (stereo not given in full)	TDP1 cell CPT 23.1µM, TDP1 cell noCPT 23.1µM
O=C(CCCn1nnnc1CN1CCOCC1)N1CCN(c2ccccc2F)CC1	none
O=C(O)c1ccc2c(c1)N(Cc1ccc(F)cc1)C(=O)c1ccccc1S2	none
Cn1nc(C(C)(C)C)cc1C(=O)N1CCCC(c2cc(C(=O)NCc3ccccc3)no2)C1 (stereo not given)	TDP1 cell CPT 21µM, TDP1 cell noCPT 15µM (no result: TDP1 block)
CC(C)c1ccc(/C=N/NC(=O)c2ccccc2Cl)cc1	TDP1 cell CPT 4.1µM, TDP1 cell noCPT 2.9µM
C(=N\Nc1nc(Nc2ccccc2)nc(N2CCOCC2)n1)/c1c[nH]c2ccccc12	TDP1 cell CPT 12µM, TDP1 cell noCPT 8.2µM
Cc1ccc(NC(=O)CC2OC(=O)c3ccccc32)cc1S(=O)(=O)N1CCCCCC1 (stereo not given)	TDP1 cell CPT inconclusive, TDP1 cell noCPT inconclusive
CC(C)[C@H](/C=C/C[Si](C)(C)C)[C@H](C)C(O)/C=C/CCCOC(=O)C(C)(C)C (stereo not given in full)	none (no result: TDP1 cell CPT, TDP1 cell noCPT, ClpP mod)
O=C(N/C(=C\c1ccco1)C(=O)N1CCCC1CO)c1ccccc1 (stereo not given)	none (no result: ClpP mod, TDP1 block)
COc1ccc(C(C(=O)NC(C)(C)C)N(C(=O)CCC(=O)Nc2cc(C)on2)c2ccc(C)c(C)c2)cc1 (stereo not given)	TDP1 cell CPT inconclusive, TDP1 cell noCPT inconclusive
Cc1cccc(NC(=O)CN2C(=O)c3ccccc3Sc3ncccc32)c1C	TDP1 cell CPT inconclusive, TDP1 cell noCPT inconclusive
COc1cccc(-c2nnc(SCC(=O)N3CC(C)CC(C)C3)o2)c1 (stereo not given)	TDP1 cell CPT inconclusive, TDP1 cell noCPT 21µM
CNc1nc2sc3c(c2c(=O)n1C)CC(C)(C)SC3	TDP1 cell noCPT inconclusive
CC(C)n1nc(C(=O)OCC(=O)NCCc2ccc(S(N)(=O)=O)cc2)c2ccccc2c1=O	none (no result: TDP1 block)
COCc1cc(=O)[nH]c(/N=C(\N)Nc2ccc(C)cc2C)n1	none (no result: ClpP mod)
O=C1[C@H](Oc2ccccc2)[C@@H](c2ccccc2)N1c1ccncc1	TDP1 cell CPT inconclusive, TDP1 cell noCPT 23µM (no result: TDP1 block)
COc1ccc(OC)c(NC(=O)N2CCC3(CC2)Oc2ccccc2C(=O)N3Cc2ccccc2F)c1	TDP1 cell CPT inconclusive, TDP1 cell noCPT 15µM
COCC(=O)N1CCC(Oc2ccc(C(=O)N3CCCCCC3)cc2)CC1	none
CCn1c(=O)n(-c2cccc(Cl)c2)c(=O)c2sc3ccccc3c21	TDP1 cell CPT inconclusive, TDP1 cell noCPT inconclusive
CCOc1ccc(NC(=O)NCCCn2c(C)nc3cc(C)c(C)cc32)cc1	TDP1 cell CPT inconclusive, TDP1 cell noCPT inconclusive
Cc1ccc(F)cc1-c1cc2nc(NCCCN(C)C)n(C)c(=O)c2s1	TDP1 cell CPT 23.1µM, TDP1 cell noCPT 16.4µM (no result: TDP1 block)
Cc1ccc(OCC(=O)Nc2ccc(Cl)c(-c3nc4ncccc4o3)c2)c(C)c1	TDP1 cell CPT inconclusive, TDP1 cell noCPT 15µM, ClpP mod inconclusive
COc1ccc2[nH]cc(CCNC(=O)C3CC(=O)N(c4ccc(Cl)cc4)C3)c2c1 (stereo not given)	none (no result: ClpP mod)
C/C(=N/NC(=O)CN1CCN(Cc2ccccc2Cl)CC1)c1ccncc1	TDP1 cell CPT inconclusive
O=C(O)C1CCCN1c1nc(-c2ccc(Cl)c(Cl)c2)cc(C(F)(F)F)n1 (stereo not given)	TDP1 cell CPT 15µM, TDP1 cell noCPT 21µM
COc1ccc2c(CN(Cc3ccccc3)Cc3ccccc3)cc(=O)oc2c1	TDP1 cell CPT 16µM, TDP1 cell noCPT inconclusive, ClpP mod inconclusive (no result: TDP1 block)
COC(=O)c1cc(NC(=O)Nc2cccc(Cl)c2)ccc1Cl	TDP1 cell CPT 16µM, TDP1 cell noCPT 18µM
COc1ccc(-c2csc(NC(=O)Cc3cc(OC)c(OC)c(OC)c3)n2)cc1OC	TDP1 cell CPT 21µM, TDP1 cell noCPT 18µM (no result: ClpP mod)
CCC(C)Sc1ccc([C@@H]2[C@@H]3C(=O)N(CC)C(=O)[C@@H]3[C@]3(C(=O)OC)CCCCN23)cc1 (stereo not given in full)	TDP1 cell CPT inconclusive, TDP1 cell noCPT 20.6µM
CCOc1ccc(OCCNC(=O)C(NC(=O)c2c(F)cccc2F)C(C)C)cc1 (stereo not given)	none
O=C(NC1CCCC1)c1ccc2c(c1)N(Cc1ccc(C(F)(F)F)cc1)C(=O)c1ccccc1S2	TDP1 cell CPT 21µM, TDP1 cell noCPT 9.2µM
COc1ccccc1N(C(=O)c1snc(C(N)=O)c1N)C(C(=O)NCc1ccccc1)c1ccc(O)cc1 (stereo not given)	none (no result: ClpP mod)
O=C(CSc1nc(N2CCCCC2)nc(N2CCCCC2)n1)N1CCN(c2ccccc2)CC1	TDP1 cell CPT 23.1µM, TDP1 cell noCPT 16.4µM
CCCN(C(=O)Cn1ncc2c1-c1ccccc1OC2)c1cccc(C)c1	TDP1 cell CPT inconclusive, TDP1 cell noCPT 16µM
